Records with an inconclusive call do not appear. Entries that show only a call come without a potency. Active and inactive are the calls of the source. Calls follow the shape of the dose curve; as a rule, active = well fitted inhibition curve with a large enough effect; inconclusive = small, poorly fitted or top-dose-only effect; inactive = flat fitted curve, though single readings scatter.

The experiment addresses Aldehyde dehydrogenase, mitochondrial (Homo sapiens) (UniProt P05091). Nature of the experiment: qHTS for Inhibitors of the Aldehyde Dehydrogenase Family (ALDH2) Primary screen (AID 2061308). Also: nearly all actives have a fitted effect of over 55% in size. The note with it: ALDH2 enzyme inhibition qHTS, 1536-well; series mostly up to 56 µM. In general terms: Quantitative high-throughput screening tests each substance at several concentrations.
`CNC(=O)C1=C(C)NC(Nc2nc3ccccc3o2)=NC1c1nn(C)cc1Cl` (configuration not stated): the Potency result was “inactive”.

`COCCNc1nc(C)nc2c1nc(-c1ccccc1)n2CC1CCN(C)CC1`: the Potency result was “inactive”. As to `Oc1cccc2cc(CNc3ccccc3F)cnc12`, the Potency result is “inactive”. With `CC(=O)Nc1sc2c(c1-c1ccc(C)cc1)CCNC2`, the Potency entry was “inactive”. For the compound `N#Cc1c(Oc2ccc(F)c(NC(=O)Cc3cccc(C(F)(F)F)c3)c2)ccc2nc(NC(=O)C3CC3)sc12`, the Potency result is “inactive”. The value for `Cc1ccnc(NC(=S)N[C@H]2CCN(c3cccc(C(F)(F)F)c3)C2)c1` was “inactive”. Regarding `Cc1cc(C)nc(NC(=S)N2CCN(c3ncccc3Cl)CC2)c1`, the Potency entry was “inactive”. Regarding `O=C1CCc2cc(S(=O)(=O)Nc3ccc4ccccc4c3)ccc2N1`, the Potency result was “inactive”. The value for `O=[S+]([O-])(/C=C/c1nc(Nc2cc(F)cc(F)c2)c2ncn(CC(F)F)c2n1)c1ccccc1` was “inactive”; that for `CN(C)c1cccc(-c2ncc(F)c(N3CCC(C(N)=O)CC3)n2)c1` was “inactive”. On to `Cc1ccc(-c2ccc(=O)n(C(C)C)n2)cc1`, for which the Potency entry was “inactive”. The same measure for `CN(CC(=O)Nc1ccc(N2CCOCC2)cc1)Cc1ccccc1O`: “inactive”; for `Cc1ccc(OCCn2c(CCNC(=O)CCc3ccccc3Br)nc3ccccc32)cc1`: “inactive”.

Take `CCC(CC)C(=O)NCCc1nc2ccccc2n1CCOc1ccc(C)cc1`: the Potency entry was “inactive”. The same measure for `O=C(c1ccc2c(c1)ncn2-c1cccc(C(F)(F)F)c1)N1CCCCC1`: “inactive”; for `O=C(NCCc1nc2ccccc2n1CCOc1ccc(Cl)cc1)C1CCCCC1`: “inactive”. The value for `Fc1cc(Nc2nc(-c3ccncc3)nc3ccccc23)ccc1-c1cccc(OC(F)F)c1` was “inactive”.

Values taken from PubChem BioAssay (NCATS).
